Screening results: PubChem, several laboratories
This is a sample that favours compounds with a hit; in the whole collection about 2.1% have one here.
PrPC TRFRET = cell surface PrPC inhibition, primary TR-FRET screen; P04156; TR-FRET read-out; inhibition, % at 13.8 µM; actives 0.43% (n = 370,000); in the data active means inhibition above about 24%; further: 0% = median of the test wells and 100% = reference compound wells
PrP UTR inh = suppresses PrP 5' UTR mRNA reporter expression | cell-based PrP 5' UTR mRNA reporter, plate reader | inhibition, % (no concentration beside the values) | actives 0.35% (n = 340,000) | AID 488862; in the data active means inhibition above about 52%; further: 0 = median of the neutral control wells
Sa ugtP lethal = kills S. aureus RN4220 lacking UgtP; S. aureus RN4220 ugtP deletion, OD600 growth, 16 h; growth inhibition, % (concentration not given with the values); actives 0.54% (n = 330,000); AID 1259309; in the data active means growth inhibition above about 68%;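 further: plate controls were untreated wells for no effect and antibiotic for full effect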
CCHF vOTU inh = CCHFV vOTU protease inhibition | Pep-AMC fluorescence | inhibition, % at 11.5 µM | actives 0.55% (n = 370,000); in the data active means inhibition above about 30%; further: 0% = vehicle wells with enzyme and 100% = no enzyme wells
Sa RN4220 lethal = S. aureus RN4220 growth inhibition; OD600, 16 h; inhibition, % (concentration not given with the values); actives 0.33% (n = 330,000); in the data active means inhibition above about 85%;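 further: plate controls were untreated cells for no effect and reference antibiotic for full effect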
PfHsp40 yeast = rescue of PfHsp40-mediated yeast toxicity. growth rescue, % at 12.5 µM. actives 0.68% (n = 340,000). S. cerevisiae expressing PfHsp40, growth rescue, ATP luminescence; in the data active means growth rescue above about 28%, passing the limit was not always enough;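 further: yeast W303a lacking pdr1 and pdr3 grown in galactose medium; growth measured after three days at 30 °C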
Active calls of the source: *; · = not tested or not shown; ! = not active in a repeat.

SMILES	PrPC TRFRET	PrP UTR inh	Sa ugtP lethal	CCHF vOTU inh	Sa RN4220 lethal	PfHsp40 yeast
CCCCOc1c(Br)cc(C=NO)cc1OCC	·	·	100.1*	·	0.4	·
C=CCOc1ccc(/C=C2\SC(=S)N(NS(=O)(=O)c3ccc(C)cc3)C2=O)cc1	-2.0	-18.5	87.6*	20.1	62.9	-0.6
CCCCC1CN=C(N)N1CCCC (stereo unspecified)	·	·	2.4	·	8.9	·
Cc1nn(-c2ccccc2)c(Cl)c1C=NNC(=O)c1nn(C)cc1[N+](=O)[O-]	·	·	3.2	·	-0.2	·
CCN1C(=Cc2ccc3ccccc3[n+]2CC)C=Cc2ccccc21	·	·	99.8*	·	100.2*	·
COc1ccccc1-c1sc2cc3c(cc2c1C#Cc1cncn1C)OCO3	-9.7	-21.1	90.4*	-1.3	50.0	245.6*
O=C1C2C3C=CC(C3)C2C(=O)N1CNc1ccccn1 (stereo unspecified)	1.8	-22.2	2.0	-4.4	4.6	43.6*
COc1ccc(CCN2C(=O)C3C4CC(C5C(C(=O)NN=Cc6ccc(Cl)cc6)=NOC45)C3C2=O)cc1OC (stereo unspecified)	·	·	3.5	·	0.6	·
COc1cc(C=NNC(=O)c2ccccc2)ccc1OS(=O)(=O)c1ccccc1	·	·	89.7*	·	-3.4	·
CCc1ccc(OCC(=O)NNC(=S)NC(=O)C2CCCCC2)c(Br)c1	0.8	-0.1	4.5	-9.9	31.3	9.5
COc1ccc(C=NNC(N)=S)cc1	·	·	1.7	·	4.2	·
COc1cc(CNc2ccc(O)cc2)cc(Br)c1OCc1ccccc1	-15.9	-0.4	23.2	94.4*	-10.9	0.6
CCCn1nc(C(=O)N2CCN(S(=O)(=O)c3ccc(C)c(C)c3)CC2)c2ccccc2c1=O	-7.1	-3.4	-0.6	1.9	4.7	68.6*
COc1cc(C=NNc2cc(=O)n(C)c(=O)n2C)ccc1O	·	·	8.3	·	0.0	·
Cc1ccc(S(=O)(=O)N2CCOC23CCN(C(=O)c2cc(Cl)ccc2Cl)CC3)cc1	4.9	-13.1	-6.9	11.1	-5.0	90.6*
Cc1ccc(S(=O)(=O)N=C(Sc2ccccc2C(=O)O)c2ccccc2)cc1	·	·	1.1	·	2.0	·
CCCCCCCn1c(NC(=O)CC)nc2ccccc21	3.0	11.0	·	17.3	·	93.1*
O=C1c2ccccc2NC(c2ccc(-c3ccccc3F)o2)N1O (stereo unspecified)	-1.3	-35.2	-32.5	-7.5	7.6	119.8*
CCCCCCCCOC(=O)CCn1[nH]c(=O)c2ccccc2c1=O	8.9	5.7	0.8	9.7	3.8	199.6*
O=S(=O)(c1ccccc1)[C@@]1(c2ccc(Br)cc2)CC2ON=C(c3ccccc3)C2C1 (stereo partly specified)	·	·	-16.2	·	-4.2	·
O=C(c1ccc(-c2ccccc2)c(F)c1)C1CCCN(C(=O)c2cncs2)C1 (stereo unspecified)	15.0	-10.9	15.9	-2.3	5.2	412.0*
CC(Oc1ccc(Cl)cc1)C(=O)NNC(=S)NC(=O)c1ccco1 (stereo unspecified)	6.6	7.2	54.0	-0.5	69.2	68.3*
Cn1cccc1/C=N/NC(=O)Cc1ccccc1	-0.6	-24.9	·	-10.2	·	0.6
COc1ccc(C=NNC(=O)C(O)(c2ccccc2)c2ccccc2)cc1OC	·	·	0.7	·	5.4	·
COc1cccc(/C=C/c2ccc3cccc(O)c3n2)c1	-23.1	-45.6	-19.7	-1.6	5.0	35.1*
SMILES	PrPC TRFRET	PrP UTR inh	Sa ugtP lethal	CCHF vOTU inh	Sa RN4220 lethal	PfHsp40 yeast
CCCNC(=O)N1C2CCC1C(C(=O)OC)=C(c1cccc(C#N)c1)C2 (stereo unspecified)	·	·	-7.0	·	2.1	·
Cc1ccc(C(=O)NN=Cc2cc(Br)c(Br)o2)cn1	·	·	3.0	·	-1.2	·
CNCC1Oc2c(NS(=O)(=O)c3ccc(F)cc3)cccc2C(=O)N(C(C)CO)CC1C (stereo unspecified)	·	·	2.2	·	5.1	·
COc1ccc(S(=O)(=O)Nc2ccc3c(c2)C(=O)N(C(C)CO)CC(C)C(CN(C)C(=O)Nc2ccc4c(c2)OCO4)O3)cc1 (stereo unspecified)	·	·	0.1	·	4.6	·
COc1ccc2cnn(-c3ccccc3C)c(=O)c2c1OC	-5.0	-9.8	2.7	1.4	-0.5	136.0*
COc1ccc(-c2cc(=O)oc3c(C)c(OCC(=O)N(C)C)ccc23)cc1	-21.3	-13.4	2.1	0.0	0.9	0.6
CN1C2CCC1CC(OC1c3ccccc3CCc3ccccc31)C2 (stereo unspecified)	·	·	-9.6	·	-4.3	·
CN(C)S(=O)(=O)c1ccc(N2CCCC2)c(C(=O)NNC(=O)c2ccccc2)c1	-4.0	-10.7	75.4	-0.1	95.5*	0.1
Cc1ccc(C(C)NC(=O)c2cc(C)oc2C)cc1 (stereo unspecified)	-8.4	-21.2	-2.1	16.2	2.7	48.2*
CCN(CC)C(=O)C(=O)NN=Cc1cccs1	·	·	2.3	·	3.5	·
COc1cc(C=NNc2cc(C)nc(N)n2)ccc1O	·	·	0.6	·	3.9	·
O=P(C(=NO)Sc1ccccc1)(N1CCOCC1)N1CCOCC1	·	·	4.6	·	2.6	·
O=C(Nc1ccc(Cl)c(Cl)c1)c1ccc(Cn2cc(Cl)cn2)cc1	6.3	-47.4	-12.8	17.5	1.7	0.2
CC(=O)n1cc(N(C(=O)CCl)c2ccc(Cl)cc2)c2ccccc21	·	·	94.8*	·	57.6	·
O=[N+]([O-])c1ccc2[nH]nc(-c3ccccc3)c2c1	-8.1	-8.2	-28.0	10.0	-5.7	40.9*
CCCc1nc2c(ccc3ccccc32)cc1CC	-1.0	-8.3	83.1*	-14.8	-0.7	3.6
Cc1cccc(C)c1NC(=O)C1CCCN1S(=O)(=O)c1ccc(-c2ccc(=O)[nH]n2)s1 (stereo unspecified)	-12.9	16.4	99.2*	-1.0	98.0*	1.7
CN(N=Cc1ccc(O)cc1O)c1nc(-c2ccccc2)cc(-c2ccccc2)n1	·	·	48.0	·	39.3	·
CCNc1nc(NC(C)C)nc(N(n2cnnc2)S(=O)(=O)c2ccc(C)cc2)n1	-4.6	3.9	90.2*	1.1	76.1	1.0
Cc1cccc(NC2=C/C(=N/S(=O)(=O)c3cccs3)c3ccccc3C2=O)c1	0.4	-65.2	·	27.1	·	-0.6
Cc1nnc(SCC2=C(C(=O)O)N3C(=O)C(NC(=O)Cn4ncc(Cl)c4C)C3SC2)s1 (stereo unspecified)	-10.8	-31.7	98.7*	-3.5	99.1*	0.7
C=CCNC(=O)c1n[nH]c2c1CC(C(C)(C)CC)CC2 (stereo unspecified)	5.5	-3.0	9.0	17.1	6.2	96.2*
Cc1ccc(NC(=S)NC(=O)C2CCCCC2)c(Br)c1	13.9	-61.7	87.1*	18.4	-0.5	6.8
CNC(CC(C)C)C(=O)NC1C(=O)NC(CC(N)=O)C(=O)NC2C(=O)NC3C(=O)NC(C(=O)NC(C(=O)O)c4cc(O)cc(O)c4-c4cc3ccc4O)C(O)c3ccc(c(Cl)c3)Oc3cc2cc(c3OC2OC(CO)C(O)C(O)C2OC2C[C@](C)(N)C(O)C(C)O2)Oc2ccc(cc2Cl)C1O (stereo partly specified)	-6.6	53.5	99.9*	-3.1	100.7*	-0.5
Cc1cc(C)n2c(SCc3ccccc3Cl)nnc2n1	13.2	-50.3	9.9	9.2	-1.0	0.5
